# In ChEMBL document CHEMBL1157539, “Thousands of chemical starting points for antimalarial lead identification” (Nature, 2010):
# “And” between values parts separate entries of the source, which are not always exact repeats. Equal values may be shown once.
# Columns and labels:
# Assay type in all cases: functional
# Plasmodium falciparum [1] = assay: GSK_TCMDC: Inhibition of Plasmodium falciparum 3D7 in whole red blood cells, using parasite LDH activity as an index of growth. Test compounds present at 2uM
# Plasmodium falciparum [2] = assay: GSK_TCMDC: Inhibition of Plasmodium falciparum Dd2 in whole red blood cells, using parasite LDH activity as an index of growth. Test compounds present at 2uM
# HepG2 = assay: GSK_TCMDC: Percent inhibition of human HepG2 cell line. Test compounds present at 10uM.
smiles,measurement,setting,value
COc1ccc(CC(C)NCC(O)c2cccc(Cl)c2F)cc1 (centres undefined),Inhibition,Plasmodium falciparum [1],88%
same,Inhibition,Plasmodium falciparum [2],59%
same,Inhibition,HepG2,3%
O=C(/C=C/c1cc(C(F)(F)F)ccc1F)N1CCC(CN2CCC(c3c[nH]c4ccccc34)CC2)CC1,Inhibition,Plasmodium falciparum [1],96%
same,Inhibition,Plasmodium falciparum [2],14%
same,Inhibition,HepG2,22%
COC(=O)c1sccc1NC(=S)NC1CCC(CN2CCC(c3c[nH]c4ccccc34)CC2)CC1 (centres undefined),Inhibition,Plasmodium falciparum [1],97% and 100%
same,Inhibition,Plasmodium falciparum [2],49% and 54%
same,Inhibition,HepG2,34% and 25%
CC(=O)Nc1ccc(CN2CCC(N(C)c3cc(NC(=O)c4cccc(F)c4)ccn3)CC2)cc1.O=C(O)C(F)(F)F,Inhibition,Plasmodium falciparum [1],85%
same,Inhibition,Plasmodium falciparum [2],0%
same,Inhibition,HepG2,4%
CC(C)CNCc1ccc(-c2cccc(CN(C(=O)CCC3CCCC3)C3CCN(Cc4ccccc4)CC3)c2)cc1.O=C(O)C(F)(F)F,Inhibition,Plasmodium falciparum [1],100%
same,Inhibition,Plasmodium falciparum [2],92%
same,Inhibition,HepG2,62%
CC(C)CNCc1cccc(-c2ccccc2CN(C(=O)Nc2ccccc2)C2CCN(Cc3ccccc3)CC2)c1.O=C(O)C(F)(F)F,Inhibition,Plasmodium falciparum [1],100%
same,Inhibition,Plasmodium falciparum [2],68%
same,Inhibition,HepG2,36%
CCOC(=O)c1c(CN2CCN(C)CC2)n(Cc2ccccc2)c2cc(Br)c(O)cc12,Inhibition,Plasmodium falciparum [1],100%
same,Inhibition,Plasmodium falciparum [2],46%
same,Inhibition,HepG2,11%
CC(NC(C)(C)C)C(O)c1ccc(Cl)c(C(F)(F)F)c1.Cl (centres undefined),Inhibition,Plasmodium falciparum [1],97%
same,Inhibition,Plasmodium falciparum [2],97%
same,Inhibition,HepG2,0%
O=C(c1ccccc1)C1CC1CN1CC=C(c2c[nH]c3ccccc23)CC1 (centres undefined),Inhibition,Plasmodium falciparum [1],95%
same,Inhibition,Plasmodium falciparum [2],73%
same,Inhibition,HepG2,4%
COc1ccc(N(c2nc(-c3cc(Cl)ccc3Cl)cs2)C2CCNCC2)cc1.O=C(O)C(F)(F)F,Inhibition,Plasmodium falciparum [1],91%
same,Inhibition,Plasmodium falciparum [2],4%
same,Inhibition,HepG2,17%
CC(=O)N(Cc1ccccc1-c1ccc(CNCCc2ccccc2)cc1)C1CCN(Cc2ccccc2)CC1.O=C(O)C(F)(F)F,Inhibition,Plasmodium falciparum [1],100%
same,Inhibition,Plasmodium falciparum [2],85%
same,Inhibition,HepG2,24%
Br.Cc1ccccc1C1=CCN(CCCN2c3ccccc3Sc3ccc(Cl)cc32)CC1,Inhibition,Plasmodium falciparum [1],90%
same,Inhibition,Plasmodium falciparum [2],30%
same,Inhibition,HepG2,14%
O=C(/C=C/c1ccsc1)NC1CCC(CN2CCC(c3c[nH]c4ccccc34)CC2)CC1 (centres undefined),Inhibition,Plasmodium falciparum [1],82%
same,Inhibition,Plasmodium falciparum [2],20%
same,Inhibition,HepG2,29%
Cl.NCC(=O)c1cc2c(cc1N)OCCO2,Inhibition,Plasmodium falciparum [1],89%
same,Inhibition,Plasmodium falciparum [2],42%
same,Inhibition,HepG2,64%
CCCCCC(C)C(C)c1cc(O)c2c3c(c(=O)oc2c1)CN(Cc1ccccc1)CC3.Cl (centres undefined),Inhibition,Plasmodium falciparum [1],99%
same,Inhibition,Plasmodium falciparum [2],47%
same,Inhibition,HepG2,4%
CC[C@H]1CN2CC[C@H]1C[C@H]2[C@H](O)c1cc(-c2ccc3ccccc3c2)nc2ccc(OC)cc12.Cl,Inhibition,Plasmodium falciparum [1],99%
same,Inhibition,Plasmodium falciparum [2],99%
same,Inhibition,HepG2,49%
O=C(C=Cc1ccc(Br)cc1)NC1CCC(CN2CCC(c3c[nH]c4ccccc34)CC2)CC1 (centres undefined),Inhibition,Plasmodium falciparum [1],100%
same,Inhibition,Plasmodium falciparum [2],98%
same,Inhibition,HepG2,71%
CC1(C)CCCN(C(=O)Cc2ccc3c(c2)CCCC3)C1CN1CC=CC1.Cl (centres undefined),Inhibition,Plasmodium falciparum [1],98%
same,Inhibition,Plasmodium falciparum [2],1%
same,Inhibition,HepG2,0%
CC[C@H]1CN2CCc3cc(OC)c(OC)cc3[C@@H]2C[C@@H]1C[C@H]1NCCc2c1cc(OC)c(O)c2Cl,Inhibition,Plasmodium falciparum [1],100%
same,Inhibition,Plasmodium falciparum [2],100%
same,Inhibition,HepG2,51%
CC[C@H]1CN2CC[C@@H]1C[C@H]2[C@H](O)c1cc(N2CCC(C(N)=O)CC2)nc2ccc(OC)cc12,Inhibition,Plasmodium falciparum [1],99%
same,Inhibition,Plasmodium falciparum [2],9%
same,Inhibition,HepG2,17%
Cc1cccc(N2CCN(Cc3cc(Cl)ccc3O)CC2)c1C.O=C(O)C(=O)O,Inhibition,Plasmodium falciparum [1],96%
same,Inhibition,Plasmodium falciparum [2],96%
same,Inhibition,HepG2,0%
CCCCCCCc1cc(=O)c2ccccc2[nH]1,Inhibition,Plasmodium falciparum [1],96%
same,Inhibition,Plasmodium falciparum [2],94%
same,Inhibition,HepG2,5%
CC[C@H]1CN2CC[C@H]1C[C@H]2[C@H](O)c1cc(-c2ccccc2C)nc2ccc(OC)cc12.Cl,Inhibition,Plasmodium falciparum [1],100%
same,Inhibition,Plasmodium falciparum [2],98%
same,Inhibition,HepG2,16%
COc1cc(CN2CCN(c3ccnc(N(C)C4CCN(C)CC4)n3)CC2)cc(Cl)c1O,Inhibition,Plasmodium falciparum [1],94%
same,Inhibition,Plasmodium falciparum [2],63%
same,Inhibition,HepG2,11%
COc1ccc(CC(C)NCC(O)c2cccc(C(F)(F)F)c2)cc1 (centres undefined),Inhibition,Plasmodium falciparum [1],98%
same,Inhibition,Plasmodium falciparum [2],94%
same,Inhibition,HepG2,0%
O=C(/C=C/c1ccccc1Cl)NC1CCC(CN2C3CCC2CC(c2c[nH]c4ccccc24)C3)CC1 (centres undefined),Inhibition,Plasmodium falciparum [1],100%
same,Inhibition,Plasmodium falciparum [2],98%
same,Inhibition,HepG2,56%
O=C(C=Cc1ccc(F)c(Br)c1)N1CCC(CN2CCC(c3c[nH]c4ccccc34)CC2)CC1,Inhibition,Plasmodium falciparum [1],100%
same,Inhibition,Plasmodium falciparum [2],9%
same,Inhibition,HepG2,39%
Cl.c1ccc2c(NCCCCCCNc3c4c(nc5ccccc35)CCCC4)c3c(nc2c1)CCCC3,Inhibition,Plasmodium falciparum [1],100%
same,Inhibition,Plasmodium falciparum [2],51%
same,Inhibition,HepG2,90%
